# Laboratory results published in PubChem BioAssay (NCATS).
# Columns and labels:
# [1] = qHTS profiling of the MIPE4 collection as inhibitors of Plasmodium falciparum (3D7) proliferation (AID 743344);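 further: scaled between DMSO vehicle wells and 0.29 µM artemisinin as full inhibition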; conditions: P. falciparum 3D7 in erythrocytes, SYBR Green DNA fluorescence, 72 h; at 28.5 µM
# Outline: (§1)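 Erythrocytes infected with P. falciparum (0.3% parasitemia, 2.5% hematocrit) incubated with compounds 72 h at 37 C, 5% CO2. Lysis with saponin/Triton buffer containing SYBR Green I, overnight at room temperature in the dark; DNA fluorescence (485/535 nm) normalised to 0.29 uM artemisinin and DMSO.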
# [2] = qHTS profiling of the MIPE4 collection as inhibitors of Plasmodium falciparum (DD2) proliferation (Rep 2) (AID 743346); conditions: P. falciparum Dd2 in erythrocytes, SYBR Green DNA, 72 h; at 28.5 µM
# Outline: as §1
# [3] = qHTS profiling of the MIPE4 collection as inhibitors of Plasmodium falciparum (HB3) proliferation (AID 743347);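 further: plate controls were DMSO vehicle wells for no effect and artemisinin wells for full effect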; conditions: P. falciparum HB3 in erythrocytes, SYBR Green DNA, 72 h; at 28.5 µM
# Outline: as §1
# [4] = qHTS profiling of the MIPE4 collection as inhibitors of Plasmodium falciparum (DD2) proliferation (AID 743345); conditions: P. falciparum Dd2 in erythrocytes, SYBR Green DNA, 72 h; at 28.5 µM unless noted
# Outline: as §1
smiles,measurement,setting,value
C[C@H]([C@H](O)CCC(C)(C)O)[C@H]1CC[C@@]2(O)C3=CC(=O)[C@@H]4C[C@@H](O)[C@@H](O)C[C@]4(C)[C@@H]3CC[C@]12C,"parasite growth, % of DMSO control",[1],93.7%
same,"parasite growth, % of control (lower = inhibition)",[2],93.3%
same,"growth, % of control",[3],59%
CC(O)=C(C#N)C(=O)Nc1cc(Br)ccc1Br,"parasite growth, % of DMSO control",[1],80.7%
same,"parasite growth, % of control (lower = inhibition)",[2],78.2%
same,"growth, % of control",[3],93.7%
CC(C)(C)[C@]1(O)C[C@@H]2OC(=O)C[C@@]23C(=O)O[C@@H]2OC(=O)[C@H](O)C213 (stereo partly drawn),"parasite growth, % of DMSO control",[1],95%
same,"parasite growth, % of control (lower = inhibition)",[2],81.5%
same,"growth, % of control",[3],75.6%
O=c1[nH]c2ccc(Cl)cc2c(N[C@@H]2CN3CCC2CC3)c1-c1nc2ccccc2[nH]1,"parasite growth, % of DMSO control",[1],5.05%
same,"parasite growth, % of control (lower = inhibition)",[2],8.84%
same,"growth, % of control",[3],2.7%
CN1CCN(c2ccc([N+](=O)[O-])c3no[n+]([O-])c23)CC1,"parasite growth, % of DMSO control",[1],77.4%
same,"parasite growth, % of control (lower = inhibition)",[2],86.4%
same,"growth, % of control",[3],99.7%
C[C@](O)(COc1ccc(C#N)cc1)C(=O)Nc1ccc(C#N)c(C(F)(F)F)c1,"parasite growth, % of DMSO control",[1],6.31%
same,"parasite growth, % of control (lower = inhibition)",[2],20.8%
same,"growth, % of control",[3],9.27%
N#C[C@H](O[C@@H]1O[C@H](CO[C@@H]2O[C@H](CO)[C@H](O)[C@H](O)[C@H]2O)[C@H](O)[C@H](O)[C@H]1O)c1ccccc1,"parasite growth, % of DMSO control",[1],61.2%
same,"parasite growth, % of control (lower = inhibition)",[2],37.7%
same,"growth, % of control",[3],60.6%
C=C1C[C@H]2[C@H]3CCC(=O)[C@@]3(C)CC[C@@H]2[C@@]2(C)C=CC(=O)C=C12,"parasite growth, % of DMSO control",[1],51.5%
same,"parasite growth, % of control (lower = inhibition)",[2],50.5%
same,"growth, % of control",[3],29%
COCC1(CO)C(=O)C2CCN1CC2 (stereo not drawn),"parasite growth, % of DMSO control",[1],94.3%
same,"parasite growth, % of control (lower = inhibition)",[2],42%
same,"growth, % of control",[3],87.2%
O=c1[nH]c2ccccc2n1C1CCN(Cc2ccc(-c3[nH]c4cc5ncnc5cc4nc3-c3ccccc3)cc2)CC1,"parasite growth, % of DMSO control",[1],4.63%
same,"parasite growth, % of control (lower = inhibition)",[2],14.2%
same,"growth, % of control",[3],4.58%
CC(=O)O[C@@]12CO[C@H]1C[C@H](O)[C@@]1(C)C(=O)[C@H](O)C3=C(C)[C@@H](O)C[C@@](O)([C@@H](OC(=O)c4ccccc4)[C@@H]21)C3(C)C,"parasite growth, % of DMSO control",[1],60.1%
same,"parasite growth, % of control (lower = inhibition)",[2],42.4%
same,"growth, % of control",[3],34.8%
CC[C@H]1C=CC=CC[C@@H](C)[C@H](O)[C@@](C)(O)C(=O)[C@@H](C)[C@H](O)[C@@H](C)C(=O)[C@@H](C)[C@H](O)[C@@H](C)C=CC(=O)O[C@@H]2[C@@H](C)[C@H](CC1)O[C@]1(CC[C@H](C)[C@H](C[C@@H](C)O)O1)[C@H]2C,"parasite growth, % of DMSO control",[1],16.9%
same,"parasite growth, % of control (lower = inhibition)",[2],20.2%
same,"growth, % of control",[3],8.5%
Cc1c(N)nc([C@H](CC(N)=O)NC[C@@H](N)C(N)=O)nc1C(=O)N[C@H](C(=O)N[C@@H](C)[C@H](O)[C@@H](C)C(=O)N[C@@H](C(=O)NCCc1nc(-c2nc(C(=O)NCCC[S+](C)C)cs2)cs1)[C@@H](C)O)C(O[C@H]1O[C@H](CO)[C@H](O)[C@@H](O)[C@@H]1O[C@H]1O[C@H](CO)[C@@H](O)[C@H](OC(N)=O)[C@H]1O)c1cnc[nH]1 (stereo partly drawn),"parasite growth, % of DMSO control",[1],11%
same,"parasite growth, % of control (lower = inhibition)",[2],15.5%
same,"growth, % of control",[3],68.4%
C[C@]12CC[C@H]3[C@@H](CCC4=CC(=O)CC[C@@]43C)[C@H]1CC[C@H]2OC(=O)CCC1CCCC1,"parasite growth, % of DMSO control",[1],7.86%
same,"parasite growth, % of control (lower = inhibition)",[2],18.3%
same,"growth, % of control",[3],6.49%
CC1(N2CCC(n3c([C@@H]4CCCNC4)nc4ccccc43)CC2)CCCCCCC1,"parasite growth, % of DMSO control",[1],5.01%
same,"parasite growth, % of control (lower = inhibition)",[2],19.4%
same,"growth, % of control",[3],6.13%
O=[N+]([O-])c1ncc[nH]1,"parasite growth, % of DMSO control",[1],89%
same,"parasite growth, % of control (lower = inhibition)",[2],101%
same,"growth, % of control",[3],81.7%
COC1=CC(C)=C[C@@H](C)[C@@H](O)[C@@H](C)CC(C)=CC=C[C@H](OC)[C@H]([C@@H](C)[C@@H](O)[C@H](C)[C@@]2(O)C[C@@H](O)[C@H](C)[C@@H](C(C)C)O2)OC1=O,"parasite growth, % of DMSO control",[1],6.56%
same,"parasite growth remaining, % of DMSO control (lower = more inhibition)",[4],6.47%
same,"parasite growth, % of control (lower = inhibition)",[2],13.8%
same,"growth, % of control",[3],8.98%
COc1ccc(CC2NCCc3cc(OC)c(OC)cc32)cc1OC (stereo not drawn),"parasite growth, % of DMSO control",[1],85.9%
same,"parasite growth remaining, % of DMSO control (lower = more inhibition)",[4],85.6%
same,"parasite growth, % of control (lower = inhibition)",[2],55.8%
same,"growth, % of control",[3],90.4%
Cc1ccccc1-n1c(Cn2ncc3c(N)ncnc32)nc2cccc(C)c2c1=O,"parasite growth, % of DMSO control",[1],48.8%
same,"parasite growth, % of control (lower = inhibition)",[2],37%
same,"growth, % of control",[3],53.3%
CC(N[C@H]1C[C@H]1c1ccccc1)c1ccc2c(c1)OCCO2 (stereo partly drawn),"parasite growth, % of DMSO control",[1],90.6%
same,"parasite growth, % of control (lower = inhibition)",[2],64.1%
same,"growth, % of control",[3],60.1%
CCCN1CCO[C@@H]2c3cc(O)ccc3OC[C@@H]21,"parasite growth, % of DMSO control",[1],98.1%
same,"parasite growth remaining, % of DMSO control (lower = more inhibition)",[4],99.7%
same,"parasite growth, % of control (lower = inhibition)",[2],91%
same,"growth, % of control",[3],77.3%
CCOC(=O)Nc1ccc(NCc2ccc(F)cc2)cc1N,"parasite growth, % of DMSO control",[1],12.8%
same,"parasite growth, % of control (lower = inhibition)",[2],30.4%
same,"growth, % of control",[3],15.1%
CCOC(=O)c1cncn1[C@H](C)c1ccccc1,"parasite growth, % of DMSO control",[1],46.8%
same,"parasite growth remaining, % of DMSO control (lower = more inhibition)",[4],98%
same,"parasite growth, % of control (lower = inhibition)",[2],70.6%
same,"growth, % of control",[3],67.6%
Clc1ccccc1C(c1ccccc1)(c1ccccc1)n1cccn1,"parasite growth, % of DMSO control",[1],9.07%
same,"parasite growth remaining, % of DMSO control (lower = more inhibition)",[4],34.8%
same,"parasite growth, % of control (lower = inhibition)",[2],11.6%
same,"growth, % of control",[3],6.73%
C[C@]12COC(=O)C[C@@H]1CC[C@@H]1[C@H]2CC[C@@]2(C)[C@H]1CC[C@]2(C)O,"parasite growth, % of DMSO control",[1],89.9%
same,"parasite growth remaining, % of DMSO control (lower = more inhibition)",[4],96.6%
same,"parasite growth, % of control (lower = inhibition)",[2],93%
same,"growth, % of control",[3],93.7%
c1ccc2c(CN3CCNCC3)cccc2c1,"parasite growth, % of DMSO control",[1],85.3%
same,"parasite growth, % of control (lower = inhibition)",[2],43.2%
same,"growth, % of control",[3],109%
O=S(=O)(CC1CS1)c1ccc(Oc2ccccc2)cc1 (stereo not drawn),"parasite growth, % of DMSO control",[1],94.4%
same,"parasite growth remaining, % of DMSO control (lower = more inhibition)",[4],104%
same,"parasite growth, % of control (lower = inhibition)",[2],73.8%
same,"growth, % of control",[3],106%
